Our source for the activity change, negative = inhibition and Potency values is PubChem BioAssay AID662 (National Center for Advancing Translational Sciences (NCATS), 2007).

Out of some 71,000 compounds screened, about 1,800 (2.5%) were called active. Inconclusive results (about 26%) are left out. What follows is part of a selection rich in actives, with near analogues and random picks from the rest. A call without a number means that no potency is given here. A number with no mark means an inactive call. Calls come from the whole dose curve; as a rule, active = well fitted activation curve with a large enough effect in the signal ratio, with a control signal flat (not every such curve was filed as active); inconclusive = small, poorly fitted or top-dose-only effect, or effect the other way, or a change in a side signal; inactive = flat fitted curve, though single readings scatter; the % refers to the signal ratio.
Potency is the fitted concentration of half-maximal effect.

The nature of the assay: Cell signaling CRE-BLA (Fsk stim). As to conditions: CHO CRE-bla reporter (cAMP response element driving beta-lactamase), forskolin EC10, beta-lactamase ratio; series mostly up to 38.2 µM. In a few lines:
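The 460nm/530nm emission ratio after CCF4 loading defined %Activity, from which AC50 values were obtained. CRE-bla CHO cells received compound dilution series together with an EC10 level of NKH 477 for 3 hours at 37 degrees Celsius.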
With `CC(=O)N1CCN(c2cccc(C)c2C)CC1`, the activity change, negative = inhibition is 1.32% [at 7.6 µM].
As to `COC(=O)[C@@]1(Cc2ccccc2)[C@H]2c3cc(C(=O)N(C)C)n(CCSCCO)c3C[C@H]2CN1C(=O)c1ccccc1`, the Potency result is “inactive”.
Same read-out and setting: for `CCOc1ncccc1C(=O)OCc1cn2cc(Cl)ccc2n1` the value was 10 µM (active).
`C1CCC2OC2C1` (stereo not given): the Potency result is “inactive”.
Take `NC(=O)C1CC=CCC1C(=O)OCC(Cl)=C(Cl)Cl` (stereo not given): the Potency entry was “inactive”.
As to `Cc1nnc2sc(-c3ccco3)nn12`, the Potency result is “inactive”.
Turning to `CCn1cc(C(=O)NCC2COc3ccccc3O2)c2cc(OC)c(OC)cc2c1=O` (stereo not given), the Potency is 1.58 µM (active).
Regarding `CCCCN(C)C(=O)c1ccc2c(c1)N(CC)C(=O)c1ccccc1S2(=O)=O`, the Potency result is “inactive”.
In the case of `Cc1nc2cnc(N3CCN(C)CC3)nc2n(C[C@H]2CCCO2)c1=O`, the Potency result is “inactive”.
In the case of `CC(=O)Nc1ccc(-c2nn3c(C)nnc3s2)cc1C`, the Potency entry was “inactive”.
In the case of `COc1cccc2c(=O)n(CC(=O)N3CCCCCC3)ccc12`, the Potency entry is “inactive”.
Turning to `COc1ccc(CNc2ncnc3ccc(-c4cccnc4)cc23)c(OC)c1`, the Potency was 1 µM (active).
`CC(=O)Nc1ccc(S(=O)(=O)N2CCSCC2)cc1`: the Potency entry is “inactive”.
Turning to `Cc1nc2cnc(N3CCN(C)CC3)nc2n(CCC#N)c1=O`, the Potency entry was “inactive”.
As for `CCOc1cccc(NC(=O)CC#N)c1`, the Potency result was “inactive”.
As for `C/C=C/C=C/C(=O)O`, the Potency entry was “inactive”.
Turning to `Cn1nc(-c2ccc(N3CCOCC3)c(NC(=O)c3ccccc3)c2)c2ccccc2c1=O`, the Potency was 7.94 µM (active).
As for `COc1ccccc1C(=O)n1nc(-c2ccccc2)nc1N`, the Potency result was “inactive”.
In the case of `CCOc1ccccc1/C=c1\sc2nc(-c3ccco3)nn2c1=O`, the Potency entry was “inactive”.
For the compound `CC(=O)CC(C)C`, the Potency result was “inactive”.
On the same count and under the same terms, then `CC(=O)Oc1cccc(N2C(=O)C3CC=C(Cl)CC3C2=O)c1` (stereo not given), with “inactive”.
Regarding `CCOc1ccccc1N(CC(=O)Nc1ccccc1C(=O)OC)S(C)(=O)=O`, the activity change, negative = inhibition is 12.2% [at 7.6 µM].
As for `COC(=O)CCCCCN1C(=O)NC(c2ccc(-c3ccccc3)cc2)C(C(=O)OCc2ccccc2)=C1C` (stereo not given), the Potency result is “inactive”.
Turning to `CCNc1nc(NCC)nc(N(C)n2cnnc2)n1`, the Potency result was “inactive”.
Take `CC(=O)N1[C@H](C)C=C[C@]1(Cc1ccccc1)C(=O)NCc1ccccn1`: the Potency result is “inactive”.
`C=CCNC(=O)C1CC=CCC1C(=O)O` (stereo not given): the Potency result was “inactive”.
Still for that read-out and setting: then `COc1ccccc1CNC(=O)CCn1c(=O)sc2ccccc21`, with “inactive”; and `COc1ccc(-c2nc3cnc(Oc4ccccc4)nc3n(Cc3cccs3)c2=O)cc1`, with 3.98 µM (active); and `c1ccc2c(Nc3ccncc3)nc(-c3ccc4c(c3)OCO4)nc2c1`, with 12.6 µM (active).
Regarding `CCOC(=O)/C=c1\s/c(=C\c2ccccc2OC)c(=O)n1CC(=O)N1CCOCC1`, the Potency was 2.51 µM (active).
On to `O=C(O)CCSc1nnc(-c2ccccc2)n1-c1ccccc1`, for which the activity change, negative = inhibition is 13.7% [at 7.6 µM].
Turning to `CC(=O)c1cccc(NC(=O)c2ccncc2)c1`, the Potency entry is “inactive”.
Still for that read-out and setting: then `CCCCCCCCCCCC(=O)O`, with “inactive”.
Still for that read-out and setting: for `COC(=O)[C@@]1(C)C=C[C@@H](Cc2ccccc2)N1C(C)=O` the value was “inactive”; for `O=C(OCc1nnc(-c2ccccc2)o1)c1ccc2c(c1)C(=O)N(CCc1ccccc1)C2=O`, “inactive”.
As for `C[N+](C)(CCCCCC[N+](C)(C)CCCN1C(=O)c2cccc3cccc(c23)C1=O)CCCN1C(=O)c2cccc3cccc(c23)C1=O`, the Potency entry is “inactive”.
Take `C/C=C1\C(=O)C[C@@H]2[C@@H]3CCC4=CC(=O)CC[C@@]4(C)[C@H]3CC[C@@]12C`: the Potency entry is “inactive”.
Turning to `NS(=O)(=O)c1ccc(NS(=O)(=O)/C=C/c2ccccc2)cc1`, the Potency result was “inactive”.
As for `COC(=O)c1ccc(S(=O)(=O)c2ccc(C(=O)OC)s2)s1`, the Potency result was “inactive”.
`COc1cc(-c2nc(-c3ccncc3)no2)cc(OC)c1OC`: the Potency entry is “inactive”.
For the compound `COC(=O)C(C)Sc1nc2c(c(=O)n(C)c(=O)n2C)n1Cc1cccc(C)c1` (stereo not given), the Potency entry was “inactive”.
Consider `CCc1nnc(NC(=O)c2cccs2)s1`, for which the Potency entry was “inactive”.
Same read-out and setting: for `OC(CCl)CCl` the value was “inactive”.
Regarding `COc1ccc(C(=O)n2nc(-c3ccc(C)cc3)nc2N)cc1OC`, the Potency entry was “inactive”.
Same read-out and setting: for `CCCOc1ccccc1C1CC(=O)Nc2cc3c(cc21)OCO3` (stereo not given) the value was 10 µM (active); for `Cc1c(C)c2c(c(C)c1O)CC[C@@](C)(CN1CCN(c3cc(N4CCCC4)nc(N4CCCC4)n3)CC1)O2`, “inactive”.
Take `COc1ccc(-c2nc(-c3ccccc3)no2)c(OC)c1`: the Potency entry is “inactive”.
Same read-out and setting: then `CSc1nnc(-c2ccncc2)n1CCCN1CCCC1=O`, with “inactive”; and `CC/C(=N\O)C(C)(C)/[N+]([O-])=C/c1ccc(Br)cc1`, with “inactive”; and `COc1ccccc1N1CCN(C[C@@H]2CN3C(=O)N(C)c4ccccc4C3=N2)CC1`, with “inactive”.
Consider `c1ccc2cc(OCCN3CCCC3)ccc2c1`, for which the activity change, negative = inhibition is -1.69% [at 7.6 µM].
For `CSc1ncccc1C(=O)OCC(=O)N1CCOCC1`, the Potency entry was “inactive”.
With `Cc1cccn2c(=O)c3cc(C#N)c(=O)n(CCCN4CCOCC4)c3nc12`, the Potency is 10 µM (active).
For `CCC[C@@H]1C[C@@]1(CCC)C(NC(=O)c1ccc(-c2ccccc2)cc1)c1cccc(Cl)c1` (stereo not given in full), the Potency entry was “inactive”.
Regarding `CCCn1c(=NC(C)=O)c(C(=O)OCC)cc2c(=O)n3ccccc3nc21`, the Potency is 10 µM (active).
Take `CCOc1cccc(=O)c2c(C)n(CC3CCCO3)c(C)c12` (stereo not given): the Potency entry was “inactive”.
`C[C@@H](Nc1nc(-c2ccccc2)nc2c1oc1ccccc12)C(=O)O`: the Potency entry was “inactive”.
Same read-out and setting: then `COc1ccccc1CNc1ncncc1-c1cccc(NS(C)(=O)=O)c1`, with “inactive”; and `O=C(OCCO)c1cc(Cl)c(C(=O)OCCO)cc1Cl`, with “inactive”.
For `Cn1c(=O)[nH]c(=O)c2c1nc(Br)n2CCCCSc1nc2ccccc2o1`, the Potency was 2.51 µM (active).
Still for that read-out and setting: for `CCOC(=O)c1cc(-c2nnc(-c3cc(OC)c(OC)c(OC)c3)o2)c(C)nc1C` the value was “inactive”; for `N#Cc1c(NC(=O)CSc2nc3ccccc3c(=O)n2Cc2ccco2)sc2c1CCCC2`, “inactive”; for `CC1CCN(c2nc3c(c(=O)[nH]c(=O)n3C)n2CCCc2ccccc2)CC1`, “inactive”.
Regarding `CCOC(=O)C1CCN(c2ncnc3c2oc2ccc(Br)cc23)CC1`, the Potency was 2.51 µM (active).
`Cc1ccccc1C(=O)O`: the Potency result was “inactive”.
As for `COc1ccccc1NC(=O)CSc1nc2sc(C)c(C)c2c(=O)n1Cc1ccco1`, the Potency was 3.98 µM (active).
Consider `Nc1nc(SCCOc2ccccc2)n[nH]1`, for which the Potency result is “inactive”.
In the case of `COc1ccc(OCc2ccc(-c3nc4ccccc4c(=O)n3N)o2)cc1`, the Potency entry was “inactive”.
As to `CC(=O)N1CC2(C)CN(C(C)=O)CC(C)(C1)C2=O`, the Potency result was “inactive”.
`Cc1cc(C)c2c(n1)nn1c(-n3ccnc3)cc(C)nc21`: the Potency was 6.31 µM (active).
Consider `COCCn1c(=O)c(CCc2ccccc2)nc2cncnc21`, for which the Potency entry is “inactive”.
For the compound `COc1ccccc1NC(=O)CSc1nnc(-c2ccoc2C)n1CCc1ccccc1`, the Potency result is “inactive”.
Turning to `CCc1nc(N2CCN(c3nc(C)cc(C)n3)CC2)c2oc3ccccc3c2n1`, the Potency entry was “inactive”.
On the same count and under the same terms, then `O=C(Nc1ncccn1)c1cccs1`, with “inactive”; and `N#Cc1cc2[nH]c(=O)c(=O)[nH]c2cc1[N+](=O)[O-]`, with “inactive”.
Take `O=C(O)CN(Cc1ccco1)S(=O)(=O)c1ccccc1`: the Potency result is “inactive”.
With `Cc1nc(N2CCCC2C(=O)O)c2oc3ccccc3c2n1` (stereo not given), the Potency result was “inactive”.
As to `COc1ccc(-n2c(=O)c(-c3cn(C)c4ccccc34)nc3cnc(OC)nc32)cc1`, the Potency is 0.2 µM (active).
On the same count and under the same terms, for `COCCOC(=O)C1=C(C)NC(=O)NC1c1ccc(Cl)cc1` (stereo not given) the value was “inactive”; for `COC(=O)Cn1cc(C(=O)c2cccs2)c2ccccc21`, “inactive”.
